In PubChem BioAssay one finds cytochrome c release ratio data, which are given here for 23 compounds.

The test is described as follows: blockers of cytochrome c efflux from mitochondria – biochemical, purified mitochondria (AID 1603).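 Further: mouse liver mitochondria challenged with calcium chloride; signal normalized to the plate average as 100%.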 Particulars: stronger effect = lower value.
With `CN1CCN(CCCN2c3ccccc3Sc3ccc(Cl)cc32)CC1`, the cytochrome c release ratio turned out to be 2.91.

`CC(C(=O)O)c1ccc(C(=O)c2cccs2)cc1` (stereo not drawn): the cytochrome c release ratio turned out to be 1.35.

As to `Nc1c(Br)cc(Br)cc1CNC1CCC(O)CC1` (stereo not drawn), the cytochrome c release ratio was determined as 1.08.

As to `COc1cnc(NS(=O)(=O)c2ccc(N)cc2)nc1`, the cytochrome c release ratio is 0.79.

Turning to `CC(C)(Oc1ccc(CCNC(=O)c2ccc(Cl)cc2)cc1)C(=O)O`, the cytochrome c release ratio came to 0.96.

As to `CO[C@]12C[C@@H](COC(=O)c3cncc(Br)c3)CN(C)[C@@H]1Cc1cn(C)c3cccc2c13`, the cytochrome c release ratio worked out at 0.85.

As for `CN1Cc2c(N)cccc2C(c2ccccc2)C1` (stereo not drawn), the cytochrome c release ratio was found to be 0.88.

On to `CC(Cc1cccc(C(F)(F)F)c1)NCCOC(=O)c1ccccc1` (stereo not drawn), for which the cytochrome c release ratio amounted to 1.02.

For `CCN(CC)CCNC(=O)c1cc(Br)c(N)cc1OC`, the cytochrome c release ratio is 0.92.

With `COc1ccc(CN(CCN(C)C)c2ccccn2)cc1`, the cytochrome c release ratio came to 0.92.

In the case of `CCN(CC)C(=O)N1CCN(C)CC1`, the cytochrome c release ratio was found to be 0.61.

For `Cc1ncc([N+](=O)[O-])n1CCO`, the cytochrome c release ratio is 0.97.

Turning to `CCCCOc1ccc(OCCCN2CCOCC2)cc1`, the cytochrome c release ratio came out at 0.73.

Take `O=C(O)CCC(=O)Nc1ccc(S(=O)(=O)Nc2nccs2)cc1`: the cytochrome c release ratio worked out at 0.78.

For the compound `Cc1ccccc1N1C(=O)c2cc(S(N)(=O)=O)c(Cl)cc2NC1C` (stereo not drawn), the cytochrome c release ratio was found to be 0.86.

Consider `Cc1ccc(C(=O)c2ccc(CC(=O)O)n2C)cc1`, for which the cytochrome c release ratio was 1.04.

For the compound `Cc1ccccc1OCC(O)CO` (stereo not drawn), the cytochrome c release ratio was 1.09.

Regarding `O=C(Cn1ccnc1[N+](=O)[O-])NCCO`, the cytochrome c release ratio was found to be 0.82.

For the compound `CC1(C)OC(=O)NC1=O`, the cytochrome c release ratio amounted to 0.85.

`COc1ccc(NS(=O)(=O)c2ccc(N)cc2)nn1`: the cytochrome c release ratio amounted to 0.95.

As for `C=CCc1ccccc1OCC(O)CNC(C)C` (stereo not drawn), the cytochrome c release ratio stood at 1.44.

Take `Cc1cc(C(C)(C)C)c(O)c(C)c1CC1=NCCN1`: the cytochrome c release ratio turned out to be 0.88.

As for `CCn1cc(C(=O)O)c(=O)c2cnc(N3CCCC3)nc21`, the cytochrome c release ratio is 1.33.
